Experimental data as given in PubChem BioAssay AID1851 (National Center for Advancing Translational Sciences (NCATS), 2009).
Hit rate of the full screen: of about 16,000 compounds, about 2,600 (16%) were called active. Inconclusive results (about 20%) are left out. Calls come from the whole dose curve; as a rule, active = well fitted curve in the direction sought with a large enough effect; inconclusive = small, poorly fitted or top-dose-only effect, or effect the other way; inactive = no such curve, though single readings can be large or run the other way. Only a sample is shown.

Each compound was assayed against Cytochrome P450 2D6 (Homo sapiens) (UniProt P10635) (assay: Cytochrome panel assay with activity outcomes). Settings: recombinant CYP, pro-luciferin dealkylation, luminescence, p450-cyp2d6; series mostly up to 57.1 µM; activity, negative = inhibition: at the top concentration.
% is set by controls: 0 for no effect and ±100 for the full control effect.

Sequence of Cytochrome P450 2D6 (Homo sapiens) (P10635 whole entry, looked up): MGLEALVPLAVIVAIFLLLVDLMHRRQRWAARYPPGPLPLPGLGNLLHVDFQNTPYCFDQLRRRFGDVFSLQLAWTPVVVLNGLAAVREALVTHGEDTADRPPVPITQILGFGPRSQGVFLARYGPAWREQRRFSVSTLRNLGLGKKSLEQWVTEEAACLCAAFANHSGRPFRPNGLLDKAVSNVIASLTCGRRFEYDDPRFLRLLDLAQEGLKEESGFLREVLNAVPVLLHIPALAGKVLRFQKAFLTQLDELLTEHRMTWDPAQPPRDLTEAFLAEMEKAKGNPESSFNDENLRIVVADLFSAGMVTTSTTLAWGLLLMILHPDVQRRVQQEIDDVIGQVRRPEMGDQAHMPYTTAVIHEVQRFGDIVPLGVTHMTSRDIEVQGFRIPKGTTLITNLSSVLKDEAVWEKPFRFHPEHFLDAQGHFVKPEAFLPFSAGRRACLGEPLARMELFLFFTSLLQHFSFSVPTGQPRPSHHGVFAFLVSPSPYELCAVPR

SMILES | activity, negative = inhibition | AC50
CN(C)CCCn1cc(C2=C(c3c[nH]c4ccccc34)C(=O)NC2=O)c2ccccc21 | -1.97% (inactive) | 
O=C(O)CC/C=C\CC[C@H]1[C@@H](N2CCCCC2)[C@@H](O)C[C@@H]1OCc1ccc(-c2ccccc2)cc1 | 10.6% (inactive) | 
COc1ccc(C(C(=O)NC2CCCC2)N(Cc2ccc(F)cc2)C(=O)c2ccn[nH]2)cc1OC (configuration not stated) | -3.02% (inactive) | 
CC(=O)N(/N=C1\Sc2ccccc2C1=O)c1ccccc1 | -8.57% (inactive) | 
Cc1cc(C)cc(Oc2nn[nH]n2)c1 | 2.45% (inactive) | 
Nc1ccn([C@H]2O[C@@H](COP(=O)(O)O)[C@@H](O)[C@H]2O)c(=O)n1 | 0.248% [at 11.4 µM] (inactive) | 
COc1ccc(/C=N/NC(=O)c2cccc([N+](=O)[O-])c2)cc1OS(=O)(=O)c1ccc(C)cc1 | -3.23% (inactive) | 
COc1ccc2oc(C(=O)c3ccccc3)c(N)c2c1 | -15% (inactive) | 
O=C(Nc1ccc(F)cc1Cl)c1ccc2c(=O)n3c(nc2c1)CCCCC3 | 12.7% (inactive) | 
CNc1cnn(-c2ccccc2)c(=O)c1Cl | -1.86% (inactive) | 
CCOC(=O)c1c(C)[nH]c(C(=O)OCC(=O)NC2CCS(=O)(=O)C2)c1C (configuration not stated) | 2.53% (inactive) | 
C[C@@](Cc1ccc(O)c(O)c1)(NN)C(=O)O | -5.26% (inactive) | 
C[C@@]12CCC(=O)C=C1CC[C@@H]1[C@@H]2[C@H](O)C[C@]2(C)[C@@H]1CC[C@]2(O)C(=O)COC(=O)CCC(=O)O | 1.71% (inactive) | 
C=CCNc1sc(C(=O)c2ccc(C)cc2)c(N)c1C#N | 6.69% (inactive) | 
COc1ccc(CCNC(=O)C2CCN(S(=O)(=O)N3CC(C)CC(C)C3)CC2)cc1OC (configuration not stated) | 0.862% (inactive) | 
COc1ccccc1OCCn1cc(C(=O)c2ccco2)c2ccccc21 | -27.9% (inactive) | 
O=C(NCc1ccccc1)c1ccc2c(c1)C(=O)N(CC1CCCO1)C2=O (configuration not stated) | -2.23% (inactive) | 
O=C(O)CCC(O)=C1S(=O)(=O)OCCOS1(=O)=O | -8.4% [at 11.4 µM] (inactive) | 
C=CCN=C1CC(C)(C)CC(=O)/C1=C(\O)c1ccccc1 | 18.3% (inactive) | 
CCOc1ccc(C2=[N+]([O-])C(C)(C)N(O)C2(C)C)cc1 | -0.754% (inactive) | 
O=C(ON=C1CCN(S(=O)(=O)c2ccccc2)CC1)c1ccccc1 | -11.1% (inactive) | 
Cc1cc(C)c(S(=O)(=O)Nc2cccc(C(F)(F)F)c2)c(C)c1 | -1.42% (inactive) | 
Cc1csc(NC(=O)CCNS(=O)(=O)c2ccc3c(c2)c(=O)n(C)c(=O)n3C)n1 | -6.75% (inactive) | 
CCc1ccc(N(C(=O)c2csnn2)C(C(=O)NCc2ccccc2)c2ccco2)cc1 (configuration not stated) | -29.7% (inactive) | 

SMILES | activity, negative = inhibition | AC50
COc1cc(CNC(C)(C)CO)ccc1OCC(=O)Nc1ccc(Br)cc1 |  | 5.01 µM (active)
Cc1nc(NC(=O)c2ccccc2)sc1-c1csc(Nc2ccc(Cl)cc2)n1 | -21.7% (inactive) | 
COc1ccc(CNc2ncncc2-c2ccccc2CN(C)C)c(OC)c1 |  | 2.51 µM (active)
CSc1nc(C)cc(SC(C(C)=O)C(=O)Nc2ccccc2)n1 (configuration not stated) | -8.06% (inactive) | 
COc1ccccc1-c1cc(NCc2ccccc2)ncn1 |  | 20 µM (active)
Cc1ccccc1S(=O)(=O)Oc1ccccc1C(=O)Oc1ccccc1 | -7.88% (inactive) | 
O=C(NNC(=S)NC(=O)c1cccnc1)c1ccccc1 | -3.01% (inactive) | 
O=C(O)Cc1ccc2c(c1)N(S(=O)(=O)c1cccc(C(F)(F)F)c1)CC(C(=O)O)O2 (configuration not stated) | 2.47% (inactive) | 
CC(=O)Nc1ccc(Sc2ncccc2C(=O)Nc2ccc(F)cc2)cn1 | 2.14% (inactive) | 
COc1ccccc1NC(=O)N1CCC(c2nnc(SCC(N)=O)n2C)CC1 | 7.79% (inactive) | 
CCn1c(SCc2cccc(C)c2)nnc1-c1ccc(C)cc1 | -14.5% (inactive) | 
CC(=O)N(/N=C/c1cccc(C)c1)c1nc(-c2ccc(Br)cc2)cs1 | 22.1% (inactive) | 
CCCCCCCCN[C@@H](C)[C@H](O)c1ccc(SC(C)C)cc1 |  | 1 µM (active)
COc1ncc2nc(-c3cn(C)c4ccccc34)c(=O)n(Cc3ccc(F)cc3)c2n1 | -5.48% (inactive) | 
C/C(=N\NC(=O)c1ccc(Cl)cc1)c1cccc(NC(=O)C(C)C)c1 | -3.26% (inactive) | 
CC(=O)c1cccc(NC(=O)CCC2CCCC2)c1 | -17.5% (inactive) | 
c1ccc(CCSc2nccn2-c2ccccc2)cc1 |  | 1.41 µM (active)
CN1CCN(c2ccc([N+](=O)[O-])cc2S(=O)(=O)N2CCOCC2)CC1 | -7.09% (inactive) | 
C/C(=N\N1CCN(C2c3ccccc3-c3ccccc32)CC1)c1ccncc1 |  | 0.178 µM (active)
CCNC(=O)NC1(C(=O)Nc2ccc3c(c2)OCCO3)CCCCC1 | 6.31% (inactive) | 
COc1cccc(-c2cncnc2NCCc2cnc[nH]2)c1 |  | 7.94 µM (active)
CCc1c(C(C)O)oc2ccc3c(C)cc(=O)oc3c12 (configuration not stated) | 9.69% (inactive) | 
Cn1c(SC2=CS(=O)(=O)c3ccccc32)nc2ccccc21 | 1.48% (inactive) | 
O=C(O)C1CCC(=O)N(C2CC2)C1c1ccccc1 (configuration not stated) | 21.6% (inactive) | 

SMILES | activity, negative = inhibition | AC50
COc1ccc(S(=O)(=O)N2CCCN(CCC(=O)Nc3cccc(C(F)(F)F)c3)CC2)cc1 |  | 8.91 µM (active)
O=C1CCCc2ccccc2N1Cc1ccccc1Cl | -16.5% (inactive) | 
CN1C(=C2C(=O)OC(C)(C)OC2=O)Sc2ccccc21 | -17.7% (inactive) | 
CCCNC(=O)OC[C@H]1O[C@@H](CCO/N=C\[C@@H](NS(=O)(=O)c2ccc(C)cc2)[C@H](C)/C=C\CC(=O)OC)C=C[C@@H]1Oc1ccc(OC)cc1 | -7.16% [at 11.4 µM] (inactive) | 
COC(=O)C1=C(C)NC(C)=C([N+](=O)[O-])[C@@H]1c1ccccc1C(F)(F)F |  | 6.31 µM (active)
CCCCCCCCCCCCCCCC(=O)NC(C)C | 0.58% (inactive) | 
COc1cccc(Cn2c(=O)c(-c3cccc(C#N)c3)nc3cnc(OC)nc32)c1 | -6.2% (inactive) | 
COc1ccccc1CNC(=O)CSc1nc2nc(C)cc(C)n2n1 |  | 15.8 µM (active)
c1ccc(C[C@@H](Nc2cccnc2)c2ccccc2)cc1 |  | 1 µM (active)
O=C(COc1ccc([N+](=O)[O-])cc1)Nc1ccc(C(=O)NCc2cccnc2)cc1 |  | 3.16 µM (active)
Cc1ccc2nc(-c3ccc(NC(=O)Cc4cccs4)cc3)[nH]c2c1 | -5.32% (inactive) | 
CC(O)CN(CCC(N)=O)CCC(N)=O (configuration not stated) | 0.2% (inactive) | 
Cc1c(Nc2cc(N3CCCC(C)C3)c3nonc3c2[N+](=O)[O-])c(=O)n(-c2ccccc2)n1C (configuration not stated) | 1.82% (inactive) | 
O=C(O)CONC(=O)c1cc(OCC(F)(F)F)ccc1OCC(F)(F)F | 20.2% (inactive) | 
CC(=O)N1CCC(=O)N(C(C)C)c2ccccc21 |  | 3.16 µM (active)
COc1ncc2nc(-c3cn(C)c4ccccc34)c(=O)n(-c3ccccc3)c2n1 | 3.2% (inactive) | 
COc1ccc(CC(NC(C)=O)C(=O)NC2CCN(C(=O)Nc3ccc(Cl)cc3)CC2)cc1OC (configuration not stated) | -3.67% (inactive) | 
Cc1ccccc1-c1cncnc1N1CCN(C)CC1 |  | 12.6 µM (active)
COC(=O)c1c(-c2ccccc2)csc1NC(=O)CSc1ncnc2sc(C)c(C)c12 | 16.2% (inactive) | 
C[C@@H](C(=O)NCc1ccc(S(C)(=O)=O)cc1)[C@H]1C[C@]1(C)[C@H](NC(=O)OCc1ccccc1)c1ccccc1 |  | 0.398 µM (active)
CC[C@H]1C2=C3C(CC[C@H]4C(OCc5ccc(F)cc5C(F)(F)F)OC[C@](C)([C@@H]34)N(C(=O)OC(C)(C)C)C2)C(COC)C1COC (some centres not stated) | 2.49% (inactive) | 
COC(=O)N1CCC[C@@]2(CCN(C(c3ccccc3)c3ccccc3)C2)C1 |  | 2 µM (active)
CC(C)(O)C#Cc1ccc(C(=O)NCc2cccs2)s1 |  | 22.4 µM (active)
CCCCNC(=O)C(=O)NC(C)CCc1ccccc1 (configuration not stated) | 26.5% (inactive) | 
